PubChem BioAssay (Tox21)
Results filed as inconclusive are left out. Calls of active or inactive are those of the source. Unless noted, calls follow the shape of the dose curve; as a rule, active = well fitted curve in the direction sought with a large enough effect in the repeat runs; inconclusive = weak or mixed curves; inactive = no such curve, though single readings can be large; an effect the other way counts as inactive or inconclusive.

Experiments:
[1] = qHTS assay to identify aromatase inhibitors - cell viability counter screen (AID 743084);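 also: cells stimulated with testosterone during compound exposure; nearly all actives have a fitted effect of over 55% in size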
[2] = biological target: Aryl hydrocarbon receptor (Homo sapiens) (UniProt P35869); experiment: qHTS assay to identify small molecule that activate the aryl hydrocarbon receptor (AhR) signaling pathway (AID 743085);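 also: HG2L7.5c1 human HepG2 liver cells with stably integrated DRE-driven firefly reporter; series mostly up to about 70 µM; nearly all actives have a fitted effect of over 15% in size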
Sequence of Aryl hydrocarbon receptor (Homo sapiens) (P35869 whole entry, looked up): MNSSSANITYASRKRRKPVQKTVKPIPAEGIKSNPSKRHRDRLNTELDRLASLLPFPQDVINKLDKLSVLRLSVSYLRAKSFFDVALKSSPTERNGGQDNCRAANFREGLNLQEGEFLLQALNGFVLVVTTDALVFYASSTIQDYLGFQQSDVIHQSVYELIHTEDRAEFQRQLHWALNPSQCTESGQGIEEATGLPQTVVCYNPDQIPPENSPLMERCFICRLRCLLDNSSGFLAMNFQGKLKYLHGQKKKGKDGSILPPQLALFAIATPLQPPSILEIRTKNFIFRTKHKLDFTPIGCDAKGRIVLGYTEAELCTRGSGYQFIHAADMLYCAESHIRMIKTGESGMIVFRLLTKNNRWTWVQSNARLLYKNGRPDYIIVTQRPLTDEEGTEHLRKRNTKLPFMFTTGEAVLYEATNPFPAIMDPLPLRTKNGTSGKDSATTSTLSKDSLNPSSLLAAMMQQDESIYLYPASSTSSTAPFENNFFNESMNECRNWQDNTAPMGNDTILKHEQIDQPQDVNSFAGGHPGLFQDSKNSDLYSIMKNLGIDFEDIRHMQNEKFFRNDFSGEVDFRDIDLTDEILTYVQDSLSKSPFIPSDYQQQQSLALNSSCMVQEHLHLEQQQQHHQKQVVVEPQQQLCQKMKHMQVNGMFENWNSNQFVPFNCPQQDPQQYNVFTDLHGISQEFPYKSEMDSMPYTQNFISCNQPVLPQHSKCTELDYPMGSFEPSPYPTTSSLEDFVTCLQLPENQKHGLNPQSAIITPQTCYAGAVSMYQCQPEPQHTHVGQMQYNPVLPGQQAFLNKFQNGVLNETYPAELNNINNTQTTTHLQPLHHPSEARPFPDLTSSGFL
Procedure, shortened: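 HepG2 cells (HG2L7.5c1) stably carrying a firefly luciferase reporter driven by 20 dioxin responsive elements were exposed to compound for 24 h at 37C after a 5 h settling period; luminescence rise (ONE-Glo) indicated activation.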

[3] = qHTS assay to identify small molecule that activate the aryl hydrocarbon receptor (AhR) signaling pathway - cell viability counter screen (AID 743086);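 also: HepG2 liver cells carrying the AhR DRE luciferase reporter; series mostly up to about 70 µM; nearly all actives have a fitted effect of over 45% in size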
Procedure, shortened: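 HepG2-AhR-luc (HG2L7.5c1) cells, 4000/well, treated 24 h at 37 C with compound; viability measured as CellTiter-Fluor fluorescence after 30 min in the same wells as the luciferase read.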

[4] = biological target: Peroxisome proliferator-activated receptor gamma (Homo sapiens) (UniProt P37231); experiment: qHTS assay to identify small molecule agonists of the peroxisome proliferator-activated receptor gamma (PPARg) signaling pathway (AID 743094; active = well fitted activation curve with a large enough effect in the signal ratio in the repeat runs, not every such curve was filed as active; the % refers to the signal ratio)
Sequence of Peroxisome proliferator-activated receptor gamma (Homo sapiens) (P37231 whole entry, looked up): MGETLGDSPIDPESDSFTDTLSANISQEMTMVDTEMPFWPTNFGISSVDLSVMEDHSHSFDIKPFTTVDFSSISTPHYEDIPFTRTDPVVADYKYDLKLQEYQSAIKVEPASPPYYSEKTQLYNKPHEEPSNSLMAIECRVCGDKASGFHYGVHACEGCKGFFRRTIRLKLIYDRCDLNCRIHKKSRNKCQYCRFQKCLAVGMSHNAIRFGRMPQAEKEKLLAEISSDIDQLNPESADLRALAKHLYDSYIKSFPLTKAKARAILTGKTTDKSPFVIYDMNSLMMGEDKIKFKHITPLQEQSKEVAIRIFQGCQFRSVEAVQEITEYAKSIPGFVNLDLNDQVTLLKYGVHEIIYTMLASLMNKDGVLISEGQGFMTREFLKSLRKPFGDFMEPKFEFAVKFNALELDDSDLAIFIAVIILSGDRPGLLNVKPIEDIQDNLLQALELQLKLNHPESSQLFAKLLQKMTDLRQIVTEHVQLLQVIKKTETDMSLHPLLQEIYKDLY
Procedure, shortened: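 GeneBLAzer PPARg UAS-bla HEK293H cells were plated, rested 5 h, then exposed to compounds for 17 h at 37C. Beta-lactamase activity was read by LiveBLAzer B/G FRET substrate fluorescence after 1 h at room temperature.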

[5] = biological target: Peroxisome proliferator-activated receptor gamma (Homo sapiens) (UniProt P37231); experiment: qHTS assay to identify small molecule antagonists of the peroxisome proliferator-activated receptor gamma (PPARg) signaling pathway (AID 743191; calls by dose curve; also: series mostly up to about 63 µM; nearly all actives have a fitted effect of over 30% in size)
Procedure, shortened: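 GeneBLAzer PPARg UAS-bla HEK293H cells, 5 h post-plating, exposed to compounds 17 h at 37C. LiveBLAzer B/G FRET substrate added for 1 h at room temperature; beta-lactamase reporter read by fluorescence intensity.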

[6] = qHTS assay to identify small molecule antagonists of the peroxisome proliferator-activated receptor gamma (PPARg) signaling pathway - cell viability counter screen (AID 743194); also: nearly all actives have a fitted effect of over 55% in size
Procedure, shortened: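 Cytotoxicity counter screen in PPARg-bla HEK293H cells, same wells as reporter assay. Compounds plus 50 nM rosiglitazone (final) for 17 h at 37 C, then viability read by CellTiter-Glo luminescence.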

[7] = qHTS assay for small molecule agonists of the antioxidant response element (ARE) signaling pathway (AID 743202; active = well fitted activation curve with a large enough effect in the signal ratio in the repeat runs, not every such curve was filed as active; the % refers to the signal ratio)
Procedure, shortened: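 ARE-bla HepG2 cells (beta-lactamase reporter under the antioxidant response element), plated 5 hours, then exposed to compounds 16 hours at 37 C. LiveBLAzer B/G FRET substrate added for 2 hours at room temperature; fluorescence intensity read.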

[8] = qHTS assay for small molecule agonists of the antioxidant response element (ARE) signaling pathway - cell viability counter screen (AID 743203; calls by dose curve; also: nearly all actives have a fitted effect of over 55% in size)
Procedure, shortened: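 ARE-bla HepG2 cells were plated, rested 5 h at 37C/5% CO2, then exposed to compounds in DMSO for 16 h. Viability was read as CellTiter-Glo luminescence after 30 min at room temperature, in the same wells as the ARE screen.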

[9] = qHTS assay for small molecule activators of the heat shock response signaling pathway - cell viability counter screen (AID 743209); also: nearly all actives have a fitted effect of over 50% in size
Procedure, shortened: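 HSE-bla HeLa cells plated overnight, then exposed to Tox21 compounds (23 nL in DMSO) for 5 h at 37 C. After the bla reporter read, CellTiter-Glo was added in the same wells and luminescence read after 30 min at room temperature.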

[10] = qHTS assay for small molecule activators of the heat shock response signaling pathway (AID 743210; active = well fitted activation curve with a large enough effect in the signal ratio in the repeat runs, with a control signal flat, not every such curve was filed as active; the % refers to the signal ratio; also: series mostly up to about 63 µM)
Procedure, shortened: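 HSE-bla HeLa cells (beta-lactamase reporter under heat shock response elements), plated overnight, then exposed to compounds 5 h at 37 C; LiveBLAzer B/G FRET substrate added, 2.5 h at room temperature, fluorescence intensity read.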

[11] = qHTS assay to identify small molecule agonists of the peroxisome proliferator-activated receptor delta (PPARd) signaling pathway - cell viability counter screen (AID 743211); also: nearly all actives have a fitted effect of over 55% in size
Procedure, shortened: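 PPARd-bla HEK293H cells (UAS-beta-lactamase reporter) were treated with compounds for 17 h at 37 C. Viability was then read in the same wells by CellTiter-Glo luminescence after 30 min at room temperature.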

[12] = biological target: Peroxisome proliferator-activated receptor delta (Homo sapiens) (UniProt Q03181); experiment: qHTS assay to identify small molecule agonists of the peroxisome proliferator-activated receptor delta (PPARd) signaling pathway (AID 743212; calls by dose curve)
Sequence of Peroxisome proliferator-activated receptor delta (Homo sapiens) (Q03181 whole entry, looked up): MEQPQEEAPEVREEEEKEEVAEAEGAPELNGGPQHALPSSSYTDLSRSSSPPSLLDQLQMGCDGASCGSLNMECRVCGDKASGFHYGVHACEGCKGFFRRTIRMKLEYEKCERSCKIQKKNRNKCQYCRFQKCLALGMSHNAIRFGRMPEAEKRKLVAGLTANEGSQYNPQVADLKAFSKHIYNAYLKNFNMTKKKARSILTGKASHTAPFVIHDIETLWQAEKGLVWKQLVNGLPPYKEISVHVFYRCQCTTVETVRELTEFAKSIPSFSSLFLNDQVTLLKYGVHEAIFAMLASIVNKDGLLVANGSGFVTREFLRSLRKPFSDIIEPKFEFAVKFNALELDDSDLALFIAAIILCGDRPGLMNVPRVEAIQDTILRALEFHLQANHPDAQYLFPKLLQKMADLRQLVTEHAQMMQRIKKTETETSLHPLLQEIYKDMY
Procedure, shortened: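 GeneBLAzer UAS-bla HEK293H cells carrying a PPARδ construct were exposed to compounds at 37 °C. Beta-lactamase activity was read by FRET fluorescence after 2 h at room temperature with LiveBLAzer B/G substrate.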

[13] = qHTS assay to identify small molecule antagonists of the peroxisome proliferator-activated receptor delta (PPARd) signaling pathway - cell viability counter screen (AID 743213); also: nearly all actives have a fitted effect of over 50% in size
Procedure, shortened: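 HEK293H PPARd UAS-bla cells, 5 h pre-incubation, compound + L165041 300 nM final, 17 h 37 C; B/G FRET substrate 2 h RT; then CellTiter-Glo 30 min RT, luminescence.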

[14] = biological target: Peroxisome proliferator-activated receptor delta (Homo sapiens) (UniProt Q03181); experiment: qHTS assay to identify small molecule antagonists of the peroxisome proliferator-activated receptor delta (PPARd) signaling pathway (AID 743215; active = well fitted inhibition curve with a large enough effect in the signal ratio in the repeat runs, not every such curve was filed as active; the % refers to the signal ratio;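 also: cells stimulated with agonist L165041 at 300 nM final during compound exposure; series mostly up to about 62 µM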)
Procedure, shortened: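 PPARd-bla HEK293H cells (UAS-bla reporter) preincubated 5 h, then given compound plus 300 nM final L165041 agonist for 17 h at 37 C. Beta-lactamase activity read by LiveBLAzer B/G FRET substrate fluorescence after 2 h at room temperature.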

[15] = qHTS assay to identify small molecule agonists of the farnesoid-X-receptor (FXR) signaling pathway - cell viability counter screen (AID 743218); also: nearly all actives have a fitted effect of over 45% in size
Procedure, shortened: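 FXR-UAS-bla HEK 293T cells exposed to compounds for 16 h at 37C. Cytotoxicity read in the same wells by CellTiter-Glo luminescence after 30 min at room temperature, following the beta-lactamase FRET read.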

[16] = qHTS assay to identify small molecule antagonists of the farnesoid-X-receptor (FXR) signaling pathway - cell viability counter screen (AID 743221; active = well fitted cell-killing curve with a large enough effect in the repeat runs, not every such curve was filed as active; also: nearly all actives have a fitted effect of over 50% in size)
Procedure, shortened: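 FXR-UAS-bla HEK 293T cells were treated with test compounds plus chenodeoxycholic acid (50 uM final) for 16 h at 37 C. Cell viability in the same wells was then read as CellTiter-Glo luminescence after 30 min at room temperature.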

[17] = biological target: Vitamin D3 receptor (Homo sapiens) (UniProt P11473); experiment: qHTS assay to identify small molecule antagonists of the vitamin D receptor (VDR) signaling pathway (AID 743223; active = well fitted inhibition curve with a large enough effect in the signal ratio in the repeat runs, not every such curve was filed as active; the % refers to the signal ratio)
Sequence of Vitamin D3 receptor (Homo sapiens) (P11473 whole entry, looked up): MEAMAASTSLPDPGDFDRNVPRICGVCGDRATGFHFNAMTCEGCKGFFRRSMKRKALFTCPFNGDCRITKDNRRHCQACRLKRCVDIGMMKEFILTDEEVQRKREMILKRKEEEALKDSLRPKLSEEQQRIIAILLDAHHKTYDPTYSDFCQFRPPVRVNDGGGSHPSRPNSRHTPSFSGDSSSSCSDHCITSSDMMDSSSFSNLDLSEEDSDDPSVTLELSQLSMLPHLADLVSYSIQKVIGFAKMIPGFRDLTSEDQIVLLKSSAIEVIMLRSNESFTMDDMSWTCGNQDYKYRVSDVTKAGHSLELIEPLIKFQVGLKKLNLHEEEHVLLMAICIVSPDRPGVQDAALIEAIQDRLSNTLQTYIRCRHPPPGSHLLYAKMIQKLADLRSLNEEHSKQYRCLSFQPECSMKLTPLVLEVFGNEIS
Procedure, shortened: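 VDR-bla cells were plated, incubated 4 h at 37C, then given compound and 1alpha,25-dihydroxyvitamin D3 (3 nM final). After 16 h at 37C, LiveBLAzer B/G FRET substrate was added for 2 h at room temperature and fluorescence read.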

[18] = biological target: Bile acid receptor (Homo sapiens) (UniProt Q96RI1); experiment: qHTS assay to identify small molecule antagonists of the farnesoid-X-receptor (FXR) signaling pathway (AID 743217; active = well fitted inhibition curve with a large enough effect in the signal ratio in the repeat runs, not every such curve was filed as active; the % refers to the signal ratio)
Sequence of Bile acid receptor (Homo sapiens) (Q96RI1 whole entry, looked up): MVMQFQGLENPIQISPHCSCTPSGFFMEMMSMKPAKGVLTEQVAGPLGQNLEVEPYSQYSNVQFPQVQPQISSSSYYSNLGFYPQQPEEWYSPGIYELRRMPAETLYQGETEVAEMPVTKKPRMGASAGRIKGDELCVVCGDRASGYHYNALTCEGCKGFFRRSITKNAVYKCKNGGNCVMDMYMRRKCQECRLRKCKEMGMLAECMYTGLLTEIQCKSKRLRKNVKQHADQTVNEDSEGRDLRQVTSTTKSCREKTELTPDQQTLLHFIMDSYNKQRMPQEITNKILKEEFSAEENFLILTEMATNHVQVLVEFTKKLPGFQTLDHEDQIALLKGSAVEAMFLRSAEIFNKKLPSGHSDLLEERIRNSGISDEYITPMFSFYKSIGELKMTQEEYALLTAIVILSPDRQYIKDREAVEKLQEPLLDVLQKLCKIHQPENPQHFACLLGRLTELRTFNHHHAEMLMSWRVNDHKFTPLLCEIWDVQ
Procedure, shortened: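 FXR-UAS-bla HEK 293T cells (beta-lactamase reporter) given compound plus chenodeoxycholic acid (50 uM final), 16 h at 37C. LiveBLAzer B/G FRET substrate added for 2 h at room temperature; fluorescence read.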

[19] = biological target: Bile acid receptor (Homo sapiens) (UniProt Q96RI1); experiment: qHTS assay to identify small molecule agonists of the farnesoid-X-receptor (FXR) signaling pathway (AID 743220; active = well fitted activation curve with a large enough effect in the signal ratio in the repeat runs, not every such curve was filed as active; the % refers to the signal ratio)
Procedure, shortened: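 Beta-lactamase reporter under UAS control in GeneBLAzer FXR HEK 293T cells (5000/well) measured with LiveBLAzer FRET substrate after 2 h at room temperature. Compound exposure lasted 16 h at 37C.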

[20] = biological target: Vitamin D3 receptor (Homo sapiens) (UniProt P11473); experiment: qHTS assay to identify small molecule agonists of the vitamin D receptor (VDR) signaling pathway (AID 743222; calls by dose curve)
Procedure, shortened: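 VDR-bla cells plated 4 h at 37 C, then exposed to compounds for 16 h at 37 C. Beta-lactamase reporter activity measured by fluorescence after 2 h room-temperature loading with LiveBLAzer B/G FRET substrate.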
% is scaled to controls: 0 for no effect and ±100 for the full control effect.

O=c1[nH]c(=O)c2[nH]c(=O)[nH]c2[nH]1
inactive: Potency [1] | Potency [2] | Potency [3] | outcome [4] | ratio activity, negative = inhibition [5] -6.65% [at 13.2 µM] | activity change, negative = cytotoxicity [6] -35.1% [at 13.2 µM] | activation [7] 2.83% [at 8.36 µM] | viability change, negative = cytotoxic [8] 8.26% [at 8.36 µM] | activity change, negative = cytotoxicity [9] -0.886% [at 13.2 µM] | activation [10] -0.669% [at 13.2 µM] | activity change, negative = cytotoxicity [11] 7.12% [at 13.2 µM] | activation [12] 2.22% [at 13.2 µM] | viability change, negative = cytotoxic [13] -1.61% [at 13.7 µM] | ratio activity, negative = inhibition [14] -0.0973% [at 13.7 µM] | viability change, negative = cytotoxic [15] 18.5% [at 13.2 µM] | activity change, negative = cytotoxicity [16] 0.395% [at 13.2 µM]

CCCC(C)CC (centres undefined)
inactive: Potency [1] | Potency [2] | Potency [3] | outcome [4] | Potency [5] | outcome [6] | Potency [7] | outcome [8] | outcome [9] | outcome [10] | outcome [11] | outcome [12] | outcome [13] | outcome [14] | Potency [15] | outcome [16] | outcome [17]

Nc1cc(C(=O)O)ccc1Cl
inactive: Potency [1] | Potency [2] | Potency [3] | outcome [4] | Potency [5] | outcome [6] | Potency [7] | outcome [8] | outcome [9] | outcome [10] | outcome [11] | outcome [12] | outcome [13] | outcome [14] | outcome [18] | Potency [15] | outcome [19] | outcome [16] | outcome [20] | outcome [17]

Cc1ccccc1C(=O)N1CC/C(=N\OS(=O)(=O)O)c2ccc(Cl)cc21
inactive: Potency [1] | Potency [2] | Potency [3] | outcome [4] | Potency [5] | outcome [6] | Potency [7] | outcome [8] | outcome [9] | outcome [11] | outcome [13] | outcome [14] | Potency [15] | outcome [16] | outcome [20]

CCCCCC1Nc2cc(C(F)(F)F)c(S(N)(=O)=O)cc2S(=O)(=O)N1 (centres undefined)
inactive: Potency [1] | Potency [2] | Potency [3] | outcome [4] | Potency [5] | outcome [6] | Potency [7] | outcome [8] | outcome [9] | outcome [10] | outcome [11] | outcome [13] | outcome [14] | Potency [15] | outcome [16] | outcome [20] | outcome [17]

CC(C)CCO
inactive: Potency [1] | Potency [2] | Potency [3] | outcome [4] | Potency [5] | outcome [6] | Potency [7] | outcome [8] | outcome [9] | outcome [11] | outcome [12] | outcome [13] | outcome [14] | Potency [15] | outcome [16] | outcome [20] | outcome [17]

NC(=O)NC(=O)Cc1ccccc1
inactive: Potency [1] | Potency [2] | Potency [3] | outcome [4] | Potency [5] | outcome [6] | Potency [7] | outcome [8] | outcome [9] | outcome [10] | outcome [11] | outcome [12] | outcome [13] | outcome [18] | Potency [15] | outcome [16] | outcome [17]

C1=C\CC/C=C\CC/1
inactive: Potency [1] | Potency [2] | Potency [3] | outcome [4] | Potency [5] | outcome [6] | Potency [7] | outcome [8] | outcome [9] | outcome [10] | outcome [11] | outcome [12] | outcome [13] | outcome [14] | Potency [15] | outcome [16] | outcome [20] | outcome [17]

F[Si-2](F)(F)(F)(F)F
inactive: Potency [1] | Potency [2] | Potency [3] | outcome [4] | Potency [5] | outcome [6] | Potency [7] | outcome [8] | outcome [9] | outcome [10] | outcome [11] | outcome [13] | outcome [14] | Potency [15] | outcome [19] | outcome [16] | outcome [20] | outcome [17]

FC(F)(F)/C(=N\OCC1OCCO1)c1ccc(Cl)cc1
inactive: Potency [1] | Potency [2] | Potency [3] | outcome [4] | Potency [5] | outcome [6] | Potency [7] | outcome [8] | outcome [9] | outcome [10] | outcome [11] | outcome [13] | Potency [15] | outcome [16] | outcome [17]

O=CN1CCOCC1
inactive: Potency [1] | Potency [2] | Potency [3] | outcome [4] | Potency [5] | outcome [6] | Potency [7] | outcome [8] | outcome [9] | outcome [10] | outcome [11] | outcome [12] | outcome [13] | Potency [15] | outcome [16]

Cc1ccccc1C
inactive: Potency [1] | Potency [2] | Potency [3] | outcome [4] | Potency [5] | outcome [6] | Potency [7] | outcome [8] | outcome [9] | outcome [10] | outcome [11] | outcome [12] | Potency [15] | outcome [16] | outcome [20]

O=C(O)CCNC(=O)c1ccccc1
inactive: Potency [1] | Potency [2] | Potency [3] | outcome [4] | Potency [5] | outcome [6] | Potency [7] | outcome [8] | outcome [9] | outcome [10] | outcome [11] | outcome [12] | outcome [13] | Potency [15] | outcome [16]

Cc1ccccc1OCC1CO1 (centres undefined)
inactive: Potency [1] | Potency [2] | Potency [3] | outcome [4] | Potency [5] | outcome [6] | Potency [7] | outcome [8] | outcome [9] | outcome [11] | outcome [12] | outcome [13] | outcome [14] | outcome [18] | Potency [15] | outcome [19] | outcome [16]

CCCCOC(=O)C(=O)OCCCC
inactive: Potency [1] | Potency [2] | Potency [3] | outcome [4] | Potency [5] | outcome [6] | Potency [7] | outcome [8] | outcome [9] | outcome [10] | outcome [11] | outcome [12] | outcome [13] | outcome [18] | Potency [15] | outcome [19] | outcome [16]

O=P(O)(O)OCC(O)CO (centres undefined)
inactive: Potency [1] | Potency [2] | Potency [3] | outcome [4] | Potency [5] | outcome [6] | Potency [7] | outcome [8] | outcome [9] | outcome [11] | outcome [12] | outcome [14] | outcome [18] | Potency [15] | outcome [16]
